Out of some 2,100 compounds screened, about 1,100 (52%) were called active. About 29% were inconclusive and are not listed. The set was probably picked from earlier hits. The list shows a part of the results. Values without a mark were called inactive. Calls follow the shape of the dose curve; as a rule, active = well fitted inhibition curve with a large enough effect; inconclusive = small, poorly fitted or top-dose-only effect; inactive = no such curve, though single readings can be large or run the other way.
Biological target: DNA dC->dU-editing enzyme APOBEC-3F (Homo sapiens) (UniProt Q8IUX4)
Assay: qHTS for inhibitors of Vif-A3F interactions: Cherry picks counterscreen; also: nearly all actives have a fitted effect of over 65% in size
Details: HeLa A3F-eYFP/Vif cells, eYFP fluorescence, 24 h; series mostly up to 46.1 µM; activity, negative = inhibitor: at the top concentration
In short: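 HeLa cells stably expressing A3F-eYFP and Vif, cultured overnight, then treated 24 h at 37 degrees C with compounds at several concentrations; yellow fluorescence (488 nm Ex/500-530 nm Em) imaged on Acumen; MG132 positive control.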
% is scaled to controls: 0 for no effect and ±100 for the full control effect; potency is read from the fitted curve at half-maximal effect.

Chain of DNA dC->dU-editing enzyme APOBEC-3F (Homo sapiens) (Q8IUX4 whole entry, looked up): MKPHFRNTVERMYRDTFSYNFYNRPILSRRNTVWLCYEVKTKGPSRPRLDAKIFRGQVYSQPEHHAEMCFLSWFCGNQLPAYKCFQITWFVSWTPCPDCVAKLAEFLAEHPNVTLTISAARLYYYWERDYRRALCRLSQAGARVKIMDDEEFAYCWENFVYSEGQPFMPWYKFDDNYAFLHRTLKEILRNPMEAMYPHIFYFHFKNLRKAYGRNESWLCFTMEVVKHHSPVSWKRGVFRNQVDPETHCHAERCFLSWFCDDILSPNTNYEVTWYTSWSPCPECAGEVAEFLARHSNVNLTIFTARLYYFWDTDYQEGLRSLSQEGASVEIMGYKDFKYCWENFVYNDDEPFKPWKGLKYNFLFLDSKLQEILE

Row | SMILES | Potency | activity, negative = inhibitor
1 | Cc1ccc2nsnc2c1NC(=O)c1ccc(-c2cc(Cl)ccc2Cl)o1 | 14 µM (active) | –
2 | O=S(=O)(Nc1nc2ccccc2nc1Nc1cccc(S(=O)(=O)N2CCCCC2)c1)c1ccccc1 | 18.4 µM (active) | –
3 | O=C(O)Cc1sc(NC2CCCCC2)nc1-c1ccc(Cl)cc1 | – | -13.1%
4 | COc1cccc(-c2ccc3c(N)c(C(=O)c4ccc(Br)cc4)sc3n2)c1 | 23.1 µM (active) | –
5 | CCOC(=O)c1c(NC(=O)c2ccc(S(=O)(=O)N3CCC(C)CC3)cc2)sc2c1CCN(C)C2 | 18.4 µM (active) | –
6 | COc1cccc(N=C2NC(=O)/C(=C/c3cc([N+](=O)[O-])ccc3O)S2)c1 | – | -25.7%
7 | CN(C)CCCNc1cc(N2CCN(C3CCCCC3)CC2)c2noc3c2c1C(=O)c1ccccc1-3 | 2.59 µM (active) | –
8 | Cc1ccccc1-n1c(/C=C/c2c(C)n(C)c3ccccc23)nc2ccccc2c1=O | 18.4 µM (active) | –
9 | COc1ccc(OCCCC(=O)N2CCN(S(=O)(=O)c3cccc(F)c3)CC2)cc1 | – | 8.38%
10 | O=C(NCc1cccnc1)c1cccc(NS(=O)(=O)c2ccc(Br)cc2)c1 | 6.27 µM (active) | –
11 | CCN(CC)c1ccc2cc(-c3nnc(-c4ccccc4)o3)c(=O)oc2c1 | 0.112 µM (active) | –
12 | CC(C)N1CCc2c(sc(NC(=O)c3cc4cc([N+](=O)[O-])ccc4s3)c2C(N)=O)C1 | 23.1 µM (active) | –
13 | COc1ccc(N2CC(C(=O)N/N=C/c3ccc(C)cc3)CC2=O)cc1 (stereo unspecified) | 3.53 µM (active) | –
14 | Cc1ccc2nc(/C(C#N)=C/c3ccc(-c4ccc(F)cc4F)o3)[nH]c2c1 | 4.61 µM (active) | –
15 | Cc1ccsc1/C=N\NC(=O)c1n[nH]c2c1CCC2 | 3.96 µM (active) | –
16 | COc1ccc2c(n1)Sc1nc3ccccc3nc1N2 | 3.26 µM (active) | –
17 | CCC(=O)Nc1nonc1-c1nc2ccccc2n1Cc1ccccc1 | 17.7 µM (active) | –
18 | N#Cc1c(-c2ccc(F)cc2)c(-c2ccc(F)cc2)nn(CCO)c1=O | 4.44 µM (active) | –
19 | COC(=O)/C(=C\Nc1ccc(Cl)cc1Cl)NC(=O)c1ccc(OC)cc1 | 3.96 µM (active) | –
20 | CC1CC(C)(C)Nc2ccc(OC(=O)c3ccco3)cc21 (stereo unspecified) | 18.4 µM (active) | –
21 | C=CCN1C=CC(=CC=C(C#N)C#N)C=C1 | 17.7 µM (active) | –
22 | COc1ccccc1NS(=O)(=O)c1cc([N+](=O)[O-])ccc1N/N=C/c1sc(N2CCOCC2)nc1-c1ccccc1 | 1.46 µM (active) | –
23 | COc1ccccc1N1CCN(C(=O)c2cc(=O)c3cc(C)cc(C)c3o2)CC1 | 0.125 µM (active) | –
24 | COc1ccc(CCNC(=O)CC2(CC3=NS(=O)(=O)c4ccccc4N3)CCCC2)cc1OC | – | -12% [at 36.9 µM]

Row | SMILES | Potency | activity, negative = inhibitor
25 | Cc1cc2nc3c(=O)n(C4CCCCC4)c(=O)[nH]c3nc2cc1N | 9.2 µM (active) | –
26 | N#C/C(=C\c1ccc(C(=O)O)cc1)c1nc2sc3c(c2c(=O)[nH]1)CCCC3 | – | -7.1%
27 | C(=C\c1c[nH]c2ccccc12)/c1ccc2ccccc2n1 | 18.4 µM (active) | –
28 | Cc1ccc(NC(=O)/C=C/c2ccc([N+](=O)[O-])s2)c(C)c1 | 18.4 µM (active) | –
29 | CCN(CC)c1ccc2cc(C(N)=O)c(=N)oc2c1 | – | 37.6%
30 | C=CCN1C=CC(=C/C=C(/C#N)C(=O)OCC)C=C1 | 4.61 µM (active) | –
31 | Cc1csc(NC(=O)CCC(=O)N(CC(=O)NC2CCCC2)Cc2ccccc2)n1 | – | 3.75%
32 | CCOc1ccc(CNC(=O)c2ccccc2NC(=O)c2nsc3ccccc23)cc1 | 16.4 µM (active) | –
33 | Cc1sc2nc(CSc3nnnn3-c3ccc(Cl)cc3)[nH]c(=O)c2c1C | – | -21.8%
34 | N#Cc1c(C(F)(F)F)cc(-c2ccco2)nc1SCc1ccccn1 | 16.4 µM (active) | –
35 | COc1ccc2nc(C)cc(SCC(=O)N/N=C/c3cccc4ccccc34)c2c1 | 6.27 µM (active) | –
36 | Cc1cc(N2CCN(c3ccc([N+](=O)[O-])c4cccnc34)CC2)c2ccccc2n1 | 20.6 µM (active) | –
37 | CCN(CC)CCCNc1ccc2ncn3c4ccc(O)cc4c(=O)c1c23 | 20.6 µM (active) | –
38 | COc1cc(-c2cc(NC=O)c3ncc(-c4ccc(C(C)=O)cc4)n3c2)cc(OC)c1OC | 17.7 µM (active) | –
39 | Cn1c(=O)c2cc(NC(=O)Cc3cccc4ccccc34)ccc2n1-c1ccccc1 | 7.04 µM (active) | –
40 | Cc1ccccc1OCCc1c(C)[nH]c(=S)[nH]c1=O | 2.23 µM (active) | –
41 | CCOC(=O)C(C)Oc1cccc2c(=O)n(CC(=O)NCc3ccco3)ccc12 (stereo unspecified) | 3.14 µM (active) | –
42 | CC1(C)Cc2ccccc2C2CC(O)C(=O)N21 (stereo unspecified) | 18.4 µM (active) | –
43 | Fc1ccc2nc3[nH]c4ccccc4c3nc2c1 | 0.886 µM (active) | –
44 | CC(=O)Nc1ccc(-c2ccnc3c2CC(C(=O)NCc2cccc(Cl)c2)O3)cc1 (stereo unspecified) | 3.53 µM (active) | –
45 | CC(C)=CCn1c2ccc(NC(=O)NCc3ccc(F)cc3)cc2c(=O)n1C | 3.14 µM (active) | –
46 | COc1ccc2c(c1)c1nc3ccccc3nc1n2CC(=O)OC(C)C | 3.66 µM (active) | –
47 | N#C/C(=C/c1ccc(N2CCOCC2)o1)c1ccc(Cl)cc1 | 4.61 µM (active) | –
48 | Cc1cc(C)cc(NC(=O)Cn2c(=O)oc3cc(S(=O)(=O)N4CCC(C)CC4)ccc32)c1 | 12.5 µM (active) | –

Row | SMILES | Potency | activity, negative = inhibitor
49 | CC(C)(C)OC(=O)NC(Cc1ccccc1)C(=O)N1CCC(C(=O)NCC(=O)Nc2ccc(F)cc2)CC1 (stereo unspecified) | 23.1 µM (active) | –
50 | Cc1ccc2oc(/N=C(\N)NC(=O)C(C)(C)C)nc2c1 | – | 0.425%
51 | COc1ccc(/C=c2\s/c(=C/C(=O)c3ccc(C)cc3)[nH]c2=O)c(OC)c1 | 18.4 µM (active) | –
52 | CN(C)c1ccc(/C=C/c2ccnc3ccc(I)cc23)cc1 | 6.51 µM (active) | –
53 | Cc1ccc2c(c1)C=CC(C#N)N2C(=O)c1ccccc1 (stereo unspecified) | 4.98 µM (active) | –
54 | CCN1/C(=C/c2ccc3ccccc3[n+]2CC)C=Cc2ccccc21 | – | -22.3%
55 | COc1ccc(COn2c(=O)c(C)[n+]([O-])c3ccccc32)cc1OC | – | -14.5% [at 36.9 µM]
56 | Cc1ccc(C(=O)NC2c3ccccc3-c3ccccc32)cc1 | 3.96 µM (active) | –
57 | CCSc1nccc(-c2nn(-c3ccc(C)cc3)ccc2=O)n1 | 7.04 µM (active) | –
58 | COc1ccc2o/c(=N/NC(=O)c3cccs3)c(C(N)=O)cc2c1 | 7.04 µM (active) | –
59 | COc1cc(/C=C2/SC(=S)N(CCC(=O)Nc3ccccc3)C2=O)cc(OC)c1OC | 23.1 µM (active) | –
60 | CN1CCCc2cc(/C=C/c3ccnc4ccccc34)ccc21 | 2.59 µM (active) | –
61 | CCNc1cc(N2CCN(C3CCCCC3)CC2)c2noc3c2c1C(=O)c1ccccc1-3 | 13 µM (active) | –
62 | O=C1NC(=Nc2ccc(O)cc2)S/C1=C/c1ccco1 | 12.5 µM (active) | –
63 | CCOc1ccccc1C1CC(=O)NC2=C1C(=O)CCC2 (stereo unspecified) | 12.5 µM (active) | –
64 | CCOC(=O)c1sc(NC(=S)NC(=O)c2ccco2)nc1C | – | 1.21%
65 | Nc1nonc1-c1nc2ccccc2n1Cc1ccc(F)cc1 | 8.86 µM (active) | –
66 | C=CCOC(=O)C1=C(C)Nc2nnnn2C1c1cccs1 (stereo unspecified) | – | -25.7% [at 36.9 µM]
67 | CC[N+](C)(C(=O)O)/C(=C\c1ccccc1)c1ccnc2ccccc12 (stereo unspecified) | 18.4 µM (active) | –
68 | O=C(Nc1cc(=O)[nH]c(=O)[nH]1)c1cc(Cl)ccc1Cl | 8.86 µM (active) | –
69 | Fc1ccc(-c2cnn3c(-c4cccs4)ccnc23)cc1 | 15.8 µM (active) | –
70 | COC(=O)c1sccc1S(=O)(=O)N(CC(=O)Nc1cc(F)ccc1F)c1ccc(C)c(C)c1 | – | -18.6%
71 | Cc1ccc2nc(/C(C#N)=C/c3ccc(-c4ccc(C(=O)OC(C)C)cc4)o3)[nH]c2c1 | 8.2 µM (active) | –
72 | C/C(=N\NC(=O)c1c(Cl)c(C)nn1C)c1ccc(NC(=O)C2CCC2)cc1 | 1.4 µM (active) | –

Row | SMILES | Potency | activity, negative = inhibitor
73 | CN(C)c1ccc(/C=C2\SC(=S)N(Nc3ncc(C(F)(F)F)cc3Cl)C2=O)cc1 | 6.51 µM (active) | –
74 | Cc1cc(C)c2nc(SCC(=O)N3CC(=O)Nc4ccccc43)c(C#N)cc2c1 | 3.14 µM (active) | –
75 | CCCCN(C(=O)c1ccc([N+](=O)[O-])s1)c1c(N)n(CCCC)c(=O)[nH]c1=O | – | -5.21%
76 | Cc1onc(-c2c(F)cccc2Cl)c1C(=O)O/N=C(\N)c1ccc([N+](=O)[O-])o1 | – | -16.6% [at 36.9 µM]
77 | CSCC[C@H](NC(=O)[C@H](Cc1ccccc1)n1c(=O)[nH]c2ccccc2c1=O)C(=O)N1CCC[C@@H]1C(=O)O | – | -11.6% [at 36.9 µM]
78 | CCOC(=O)CSC1=C(C#N)C(c2ccc(C)s2)CC(=O)N1 (stereo unspecified) | 1.98 µM (active) | –
79 | COc1cc(N2CCCC2)c(OC)cc1/C=C1/NC(=S)NC1=O | 1.58 µM (active) | –
80 | CC(=O)c1cccc(NC(=O)C2CCCN(S(=O)(=O)c3cccc4nonc34)C2)c1 (stereo unspecified) | – | 0.106%
81 | CCOc1ccccc1NC(=O)Cn1nnc(C(=O)NCc2cccs2)c1N | 1.46 µM (active) | –
82 | Cc1cc(C)cc(Oc2nc(C(F)(F)F)nc3ccccc23)c1 | 11.2 µM (active) | –
83 | CCN(CC)c1ccc2cc(-c3nnc(-c4cccc(Cl)c4)o3)c(=O)oc2c1 | 0.206 µM (active) | –
84 | CCSc1ncc(Cl)c(C(=O)N2CCN(c3ccccc3OC)CC2)n1 | 2.06 µM (active) | –
85 | Cc1nc2c3cc(F)ccc3n(Cc3ccccc3F)c2s1 | 12.5 µM (active) | –
86 | N#C/C(N=Nc1ccccc1O)=N\Nc1ccccc1O | 5.17 µM (active) | –
87 | CC[n+]1c(/C=C/Nc2ccccc2)oc2ccccc21 | 18.4 µM (active) | –
88 | CCOC(=O)N1CCC(Nc2nc3ccccc3nc2NS(=O)(=O)c2ccc(Cl)cc2)CC1 | 23.1 µM (active) | –
89 | COc1ccc(NC(=O)CSc2nc3c(oc4ccccc43)c(=O)n2Cc2ccco2)cc1Cl | 18.4 µM (active) | –
90 | COc1ccc(C(=O)C(C)[n+]2ccc(C)c3ccccc32)cc1[N+](=O)[O-] (stereo unspecified) | – | 0.317% [at 36.9 µM]
91 | CCOc1cccc(-n2nnnc2-c2ccc(OC)cc2)c1 | 4.44 µM (active) | –
92 | Cc1nonc1NC(=O)CSc1nc2c(C)cccc2cc1C#N | 16.4 µM (active) | –
93 | O=C(CSc1nc(-c2ccco2)cc(C(F)(F)F)n1)Nc1cccnc1 | 11.2 µM (active) | –
94 | COc1cc(/C=C(\C#N)c2nc3ccccc3s2)ccc1OCC(=O)Nc1ccccc1 | 15.8 µM (active) | –
95 | Cc1ccc(C(=O)c2cc([N+](=O)[O-])ccc2N2CCN(C)CC2)cc1 | 4.98 µM (active) | –
96 | Cc1ccc(C)c2nc3sc(C(=O)N4CCOCC4)c(N)c3cc12 | 15.8 µM (active) | –
